Data from article PMC5540273 (PLoS ONE, 2017).

What was measured:
Details in all cases: concentration: 1 μM,replicates: in singlicate; n = 1
ASK2 = system: T1, ASK2
T1 construct: gene MAP3K6

AURKA = system: AURKA
AURKB = system: AURKB
AURKC = system: AURKC
AXL = system: AXL
BIKE = system: T2, BIKE
T2 construct: gene BMP2K

BLK = system: BLK
BMPR1A = system: BMPR1A
BMPR1B = system: BMPR1B
BMPR2 = system: BMPR2
BMX = system: BMX
BRAF = system: BRAF
BRK = system: T3, BRK
T3 construct: gene PTK6

BRSK1 = system: BRSK1
BRSK2 = system: BRSK2
BTK = system: BTK
BUB1 = system: BUB1
CAMK1B = system: CAMK1B
CAMK1D = system: CAMK1D
CAMK1G = system: CAMK1G
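Note: KINOMEscan kinase panel screen.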

SMILES	%Inh (ASK2) [%]	%Inh (AURKA) [%]	%Inh (AURKB) [%]	%Inh (AURKC) [%]	%Inh (AXL) [%]	%Inh (BIKE) [%]	%Inh (BLK) [%]	%Inh (BMPR1A) [%]	%Inh (BMPR1B) [%]	%Inh (BMPR2) [%]	%Inh (BMX) [%]	%Inh (BRAF) [%]	%Inh (BRK) [%]	%Inh (BRSK1) [%]	%Inh (BRSK2) [%]	%Inh (BTK) [%]	%Inh (BUB1) [%]	%Inh (CAMK1B) [%]	%Inh (CAMK1D) [%]	%Inh (CAMK1G) [%]
COC(=O)c1cccc(NC(=O)NC2CCN(c3ccnc(Nc4cc(OC)c(OC)c(OC)c4)n3)C2)c1 (stereo not drawn) [GSK1379767]	0	72	39	73	0	60	0	11	0	26	30	0	8	0	0	37	48	38	14	0
CN1CCN(CCNc2nc3cc(Oc4ccc(NC(=O)Nc5cc(C(F)(F)F)ccc5F)cc4)ccc3[nH]2)CC1.Cl.Cl [GW768504]	0	9	22	13	82	0	14	12	0	0	0	0	0	0	6	0	0	0	0	4
Cn1ccc2ncnc(Oc3ccc(NC(=O)Nc4cncc(C(F)(F)F)c4)c(Cl)c3)c21	0	0	25	0	59	0	9	0	0	0	0	52	0	0	0	0	0	0	0	0
Cc1ccc(CC(=O)N2CCc3cc(-c4cn(C)c5ncnc(N)c45)ccc32)cc1 [GSK2634758]	0	8	96.1	47	98.8	16	31	0	0	0	12	0	78	2	0	15	12	0	19	23
C[C@@H]1CNc2c(sc3ccc4nc(-c5ccc(O)cc5)ccc4c23)C(=O)N1	0	42	24	0	87	0	0	27	0	7	14	0	0	48	72	0	58	13	0	16
COc1cc2ncn(-c3cc(OCC4CCCCC4)c(C(N)=O)s3)c2cc1OC [GSK204559]	8	0	13	60	0	90	33	0	0	5	10	0	8	30	45	0	17	6	16	11
COc1cc2c(Nc3ccc(NC(=O)c4ccccc4)cc3)ncnc2cc1OCCCN1CCOCC1 [GSK301329]	20	94.5	95.6	70	55	28	96.7	0	0	0	7	0	77	20	0	0	10	9	35	9
COc1cccc(CNC(=O)NC2CCN(c3ccnc(Nc4cc(OC)c(OC)c(OC)c4)n3)C2)c1 (stereo not drawn) [GSK1379765]	0	85	91.4	79	30	53	9	0	0	23	23	0	34	0	0	42	81	35	17	0
OCCn1cc(-c2cnc3nnn(Cc4ccc5ncccc5c4)c3n2)cn1	0	0	0	0	0	0	4	7	0	0	0	1	0	22	0	0	0	0	4	0
Cn1ccc2ncnc(Oc3ccc(NC(=O)Nc4cc(C(C)(C)C)on4)c(Cl)c3)c21	0	6	88	15	97.2	0	87	7	16	5	33	76	10	8	0	0	5	0	14	12
CS(=O)c1ccc(-c2coc3ccc(-c4n[nH]c(=O)o4)cc23)cc1 (stereo not drawn)	23	13	26	0	3	17	4	10	32	9	0	12	0	0	2	20	14	14	0	12
Cc1n[nH]c2cc(Nc3ccnc(Nc4cccc(CN5CCOCC5)c4)n3)ccc12 [GW682569]	0	98.9	55	93.5	35	98.1	0	0	87	6	11	0	47	0	0	60	36	37	26	1
CCn1c(-c2nonc2N)nc2cncc(CNC3CCNCC3)c21.Cl [SB-747651]	8	6	23	0	100	0	8	0	0	17	0	10	0	4	0	14	48	30	22	0
COc1ccc(Nc2nccc(N3CCC(NC(=O)c4cccc(C#N)c4)C3)n2)cc1 (stereo not drawn) [GSK1379730]	0	0	0	22	21	22	38	6	0	0	0	0	8	0	0	28	53	13	0	0
C[C@@H](Oc1cc(-n2cnc3cc(-c4cnn(C)c4)ccc32)sc1C(N)=O)c1ccccc1Cl [GSK580432]	15	38	90.6	100	97.4	100	89	19	0	0	22	0	0	82	93.3	0	27	22	31	26
c1ccc(Oc2ccc(Nc3ccnc4ccc(-c5ccccn5)cc34)cc2)cc1 [GW407034]	11	6	19	4	0	8	90.2	11	0	26	44	13	81	12	0	61	12	5	0	5
COc1cc(Nc2nccc(N3CCC(NC(=O)c4cccc(C#N)c4)C3)n2)cc(OC)c1OC (stereo not drawn) [GSK1379751]	0	68	36	56	22	90	0	0	2	11	0	0	0	0	100	0	61	22	0	0

SMILES	%Inh (ASK2) [%]	%Inh (AURKA) [%]	%Inh (AURKB) [%]	%Inh (AURKC) [%]	%Inh (AXL) [%]	%Inh (BIKE) [%]	%Inh (BLK) [%]	%Inh (BMPR1A) [%]	%Inh (BMPR1B) [%]	%Inh (BMPR2) [%]	%Inh (BMX) [%]	%Inh (BRAF) [%]	%Inh (BRK) [%]	%Inh (BRSK1) [%]	%Inh (BRSK2) [%]	%Inh (BTK) [%]	%Inh (BUB1) [%]	%Inh (CAMK1B) [%]	%Inh (CAMK1D) [%]	%Inh (CAMK1G) [%]
C[C@@H]1CNc2c(sc3ccc4nc(-c5ccncc5)ccc4c23)C(=O)N1	0	0	17	9	81	19	0	12	7	0	0	0	0	64	59	0	77	0	25	0
CS(=O)(=O)Nc1ccc(-c2ccnc3[nH]ccc23)cc1 [GSK993273]	21	39	48	76	76	97.5	0	1	3	43	0	0	0	8	0	0	35	27	38	30
CCNCC(Cc1ccccc1)NC(=O)c1cc(Br)c(-c2ccnc3[nH]ccc23)s1.Cl.Cl (stereo not drawn) [GSK1383280]	0	96.2	93.6	86	63	79	0	0	0	0	3	0	34	0	0	0	31	28	32	11
Cc1nnc(-c2ccc3occ(-c4ccc(S(C)=O)cc4)c3n2)o1 (stereo not drawn)	0	0	0	0	0	0	0	0	0	0	0	0	0	0	0	0	0	0	17	3
Cl.c1ccc(Oc2ccc(Nc3ccnc4cc(-c5ccc(CN6CCNCC6)o5)ccc34)cc2)nc1 [GW567142]	0	20	77	27	0	0	86	0	0	2	4	0	92.7	0	0	76	38	0	20	0
Cl.Nc1n[nH]c2cc(-c3ccccn3)ccc12 [GSK2189892]	0	0	8	0	0	32	22	0	0	0	12	0	32	0	0	0	0	0	25	0
O=C(Nc1n[nH]c2cc(-c3ccco3)ccc12)C1CC1 [SB-737447]	4	46	12	34	0	53	0	0	14	0	0	0	0	31	46	0	0	0	0	100
CC(=O)c1c(-c2ccncc2)[nH]c(-c2ccncc2)c1C [GW493036]	0	0	16	5	17	23	38	0	0	24	0	19	3	0	0	7	84	0	20	0
Cc1cccc2c(-c3ccncc3)c(-c3ccc(F)cc3)nn12.Cl [GW461487]	0	7	0	0	0	3	22	0	0	0	15	14	0	0	0	0	52	0	4	20
CNC(=O)c1ccccc1Nc1nc(Nc2cccc(CS(C)(=O)=O)c2)ncc1C.O=CO [GSK1520489]	13	100	99.9	96.8	100	99.2	99.6	0	99.9	99.3	97.2	59	99.7	65	79	95.4	88	14	40	29
O=C(Nc1cccc(Oc2ccc3nccn3n2)c1)Nc1cccc(C(F)(F)F)c1	4	0	0	41	35	11	9	0	0	0	0	88	0	5	13	0	7	0	12	0
Cn1ccc2ncnc(Oc3ccc(NC(=O)Nc4cccc(C(F)(F)F)c4)c(Cl)c3)c21	0	0	51	29	75	0	6	15	0	0	15	46	5	0	0	0	0	16	16	1
Cc1ccc(Nc2ccnc(Nc3ccc4c(c3)CS(=O)(=O)C4)n2)cc1O.Cl [GW579362]	3	100	85	97.9	86	99.8	99.5	85	99.8	62	80	77	95	10	3	100	99.3	31	38	34
COC(=O)Nc1nc2cc(Oc3ccc(NC(=O)Nc4cc(C(F)(F)F)ccc4Cl)cc3)ccc2[nH]1.Cl [GW697465]	0	0	86	53	98	8	63	0	0	21	95.2	41	12	0	0	7	67	0	13	0
Nc1nccc(-c2ccc3c(N)n[nH]c3c2)n1 [GSK1034945]	0	0	0	51	0	94.4	25	12	87	0	0	0	4	41	15	0	73	10	7	0
Cc1ccn2nc(-c3ccc(F)cc3)c(-c3ccncc3)c2c1.Cl [GW457859]	0	10	0	8	3	17	26	0	0	3	8	49	0	0	0	22	87	30	1	0
